FMDV antiviral: blocks foot and mouth disease virus | FMDV antiviral cell-based qHTS | 1.2% of 410,000 active | Potency, µM (doses to about 57.9 µM), for the others: at the top dose activity change, negative = inhibition, actives largely listed as inhibitors | AID 1159524; calls by dose curve; tested in HEK293T cells; further: read-out not given here; potency means the concentration at half of the fitted maximal effect; on the % scale 0 is the no-effect control and ±100 the full control effect; nearly all actives have a fitted effect of over 45% in size
HCV inh: inhibitors of hepatitis C virus infection; Huh7.5.1 HCVcc-Cre infection, luciferase reporter, 44 h; 3.4% of 340,000 active; Potency, µM (series often up to 41.8 µM), inactives show top-dose activity change, negative = inhibition, usual class: inhibitors; active means well fitted inhibition curve with a large enough effect; inconclusive means small, poorly fitted or top-dose-only effect, or another doubt; inactive means no such curve, though single readings can be large or run the other way; further: potency means the concentration at half of the fitted maximal effect; on the % scale 0 is the no-effect control and ±100 the full control effect
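Compounds are dispensed onto cells plated 4 h earlier at 1,000 per well, with HCVcc-Cre virus (about 0.5 moi) added next. Following 44 h of culture, luminescent signal is measured for 15 sec after 15 min with substrate at room temperature.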
Shiga toxin inh: Shiga toxin inhibition. Vero cells, Shiga toxin protein synthesis inhibition reporter. inhibition, % at 38.7 µM. 9.2% of 290,000 active; in the data active means inhibition mostly above about 28%, no sharp cut-off; inactive means mostly below about 43%; further: 0% is about no effect
MARV entry inh: blocks Marburg virus binding to or entry into cells | Potency, µM (top dose mostly 37.8 µM), for the others: at the top dose activity change, negative = inhibition, actives largely listed as inhibitors | 1.8% of 300,000 active | Marburg virus pseudotyped entry inhibition, cell reporter; calls by dose curve; tested in HEK293 cells; further: potency means the concentration at half of the fitted maximal effect; on the % scale 0 is the no-effect control and ±100 the full control effect
LASV entry inh: blocks Lassa virus binding to or entry into cells; Lassa virus pseudotype entry inhibition, cell reporter; Potency, µM (top dose mostly 37.9 µM), inactives show at the top dose activity change, negative = inhibition, usual class: inhibitors; 1.2% of 300,000 active; calls by dose curve; tested in HEK293 cells; further: potency means the concentration at half of the fitted maximal effect; on the % scale 0 is the no-effect control and ±100 the full control effect; nearly all actives have a fitted effect of over 50% in size
CHX counter: affects cycloheximide protein synthesis inhibition readout, counter-screen; cell reporter, cycloheximide protein synthesis inhibition counterscreen; 12% of 300,000 active; max response, %; in the data active means max response mostly above about 13%, no sharp cut-off; inactive means mostly below about 14%; further: read at 38.3 µM for the half of the compounds with a filed dose; 0% is about no effect
Numbers without * were called inactive; ! = a repeat was not active; [ ] = another dose, or the depositor's remark. Most compounds without a hit are left out; they make up all but 13% or so of the library.

How did COc1ccc(NC(=O)c2cc(C)on2)cc1 do in these assays?
FMDV antiviral: 66.8%; HCV inh: inconclusive; Shiga toxin inh: 89.1*; CHX counter: 56.2*

What do the screens show for `CN=C1S/C(=C\c2ccc(O)c(Br)c2)C(=O)N1C`?
FMDV antiviral: 2.6%; HCV inh: 5.1%; Shiga toxin inh: 23.2; CHX counter: 4.6

Results for CCc1ccc2nc3nc(C)cc(C)c3c(N)c2c1 ?
HCV inh: inconclusive; Shiga toxin inh: 90.8*; MARV entry inh: inconclusive; LASV entry inh: inconclusive; CHX counter: 19.6*

Results for CCN1CCc2c(sc(NC(=S)NC(=O)c3ccco3)c2C(N)=O)C1 ?
FMDV antiviral: 5.3%; HCV inh: 11.2%; Shiga toxin inh: 16.2; MARV entry inh: 28.1%[46.1 µM]; LASV entry inh: 19.3%; CHX counter: 13.9*

What do the screens show for `c1ccc(-n2cc(CN3CCCC(CN4CCCC4)C3)c(-c3ccc4c(c3)OCO4)n2)cc1` (stereo unspecified)?
FMDV antiviral: -8.4%; HCV inh: 12.6µM*; Shiga toxin inh: 24.9; CHX counter: -3.6

How did CC(C)(C)c1ccc(NC(=O)N2CCN(c3ccc([N+](=O)[O-])cn3)CC2)cc1 do in these assays?
FMDV antiviral: 22.4µM*; HCV inh: inconclusive; Shiga toxin inh: 13.2; MARV entry inh: 7.5%[14.2 µM]; LASV entry inh: inconclusive; CHX counter: 9.8

How did O=c1c(Br)ccc(Br)cc1Br do in these assays?
FMDV antiviral: 20µM*; HCV inh: inconclusive; MARV entry inh: 4.47µM*; LASV entry inh: inconclusive

Results for Cc1ccc(C(=O)COC(=O)c2cccc(NC(=O)c3ccc(Br)cc3)c2)cc1 ?
FMDV antiviral: inconclusive; MARV entry inh: 25.8%[46.1 µM]; LASV entry inh: 2.8%[46.1 µM]

How did COc1cccc(C2CC(c3ccccc3)Nc3nc(N)nn32)c1 (stereo unspecified) do in these assays?
FMDV antiviral: -9.6%; HCV inh: 14.9%; Shiga toxin inh: -6.7; CHX counter: -4.0

How did OCCN(CCO)c1ccc2ccccc2c1 do in these assays?
FMDV antiviral: -6.1%; HCV inh: 9.3%; Shiga toxin inh: -5.7; MARV entry inh: 5.3%[46.1 µM]; LASV entry inh: 13.2%[46.1 µM]; CHX counter: -11.2

How did CC(CNC(=O)CCc1nnc(CCC2CCCCC2)o1)c1ccccc1 (stereo unspecified) do in these assays?
FMDV antiviral: 21.2%; HCV inh: -18.6%; Shiga toxin inh: 38.2; MARV entry inh: inconclusive; LASV entry inh: inconclusive; CHX counter: 20.8*

What do the screens show for `CCOC(=O)[C@H]1[C@H]2COc3cc(OC)ccc3[C@@H]2N2C(=O)CN(Cc3ccco3)C(=O)[C@@]12C`?
FMDV antiviral: -3.9%; HCV inh: 17.8%

How did CCCCc1c(-c2cccc(Cl)c2)ncn1CCc1ccccc1OC do in these assays?
FMDV antiviral: 22.4µM*

How did CC(C)(C)c1ccc(C(O)CCCN2CCC(C(O)(c3ccccc3)c3ccccc3)CC2)cc1 (stereo unspecified) do in these assays?
FMDV antiviral: inconclusive; HCV inh: 1.7%[8.37 µM]; Shiga toxin inh: 12.2; MARV entry inh: 2.24µM*!; LASV entry inh: 2.91µM*!; CHX counter: 4.9

How did CNC(=O)n1cc(C)c(-c2cccs2)n1 do in these assays?
FMDV antiviral: 6.8%; HCV inh: inconclusive; Shiga toxin inh: 6.8; MARV entry inh: 20.0%; LASV entry inh: 9.4%; CHX counter: 8.1

How did O=[N+]([O-])c1ccc(Oc2cnc3ccccc3n2)cc1 do in these assays?
FMDV antiviral: 17.0%; HCV inh: -17.1%; Shiga toxin inh: 83.7; MARV entry inh: -1.9%[46.1 µM]; LASV entry inh: 3.6%; CHX counter: 30.3

Results for Cc1[nH]c(=O)[nH]c1CN1CCCCC1 ?
Shiga toxin inh: -8.4; MARV entry inh: -1.1%; CHX counter: -1.3

What do the screens show for `CC1(C)CC(=O)C/C(=N\NC(=O)C2CC2c2ccccc2)C1` (stereo unspecified)?
FMDV antiviral: 28.0%; HCV inh: -6.0%; Shiga toxin inh: 43.7*; CHX counter: 2.6

What do the screens show for `Cc1ccc(-c2c(C)cc3oc(=O)cc(-c4ccccc4)c3c2C)cc1`?
FMDV antiviral: 0.0%; HCV inh: -6.1%; Shiga toxin inh: inactive; CHX counter: 15.6

What do the screens show for `c1ccc(Cc2nnc3n2N=C(c2ccccc2)CS3)cc1`?
FMDV antiviral: -8.5%; HCV inh: 14.0%; Shiga toxin inh: -9.9; MARV entry inh: -14.3%[46.1 µM]; LASV entry inh: -6.9%[46.1 µM]; CHX counter: -0.4

What do the screens show for `Cc1cn2nc(N)c3ccccc3c2n1`?
FMDV antiviral: -5.8%; HCV inh: -18.1%; Shiga toxin inh: 28.9; MARV entry inh: 2.2%[46.1 µM]; LASV entry inh: -7.2%; CHX counter: 18.9*

How did Cc1ccn2cc(C(=O)Nc3ccccc3N3CCOCC3)nc2c1 do in these assays?
HCV inh: inconclusive; Shiga toxin inh: 4.0; MARV entry inh: -5.8%; LASV entry inh: 4.0%; CHX counter: 6.7

What do the screens show for `Cc1ccc2c(c1)sc1ncc(NC(=O)c3ccc(F)cc3)c(=O)n12`?
Shiga toxin inh: 39.1; CHX counter: 12.3

How did O=C(N/N=C1/CN2CCC1CC2)c1cccc(O)c1 do in these assays?
FMDV antiviral: 45.8%; HCV inh: 13.6%; Shiga toxin inh: 70.1*; MARV entry inh: -1.7%; LASV entry inh: 3.7%; CHX counter: 36.4*

What do the screens show for `CC1CCCCC1NC(=O)c1cc2c(s1)CS(=O)(=O)C2` (stereo unspecified)?
FMDV antiviral: 4.2%; HCV inh: -5.9%; Shiga toxin inh: -3.4; MARV entry inh: 15.1%; LASV entry inh: 14.9%; CHX counter: -1.9

Results for COc1ccc(-c2c3c(=O)n(C)c(=O)n(C)c3cn2-c2ccc(O)cc2)cc1 ?
FMDV antiviral: -22.0%; HCV inh: 5.8%; Shiga toxin inh: -18.6; MARV entry inh: -1.4%[46.1 µM]; LASV entry inh: inconclusive; CHX counter: -0.9

What do the screens show for `O=[N+]([O-])c1ccc(/C=C/c2ccc3cccc(O)c3n2)cc1`?
FMDV antiviral: 58.0%; HCV inh: -28.7%; Shiga toxin inh: 98.2*; CHX counter: 59.6*

Results for O=C(Nc1nc(-c2cccs2)cs1)c1ccc(Cl)s1 ?
FMDV antiviral: -23.0%; HCV inh: inconclusive; Shiga toxin inh: 38.9*; CHX counter: 41.9*

How did O=C(CSc1nn(-c2ccc(Cl)cc2)c(=S)s1)NCC1CCCO1 (stereo unspecified) do in these assays?
FMDV antiviral: 7.5%; HCV inh: -1.4%; Shiga toxin inh: 11.7; CHX counter: 0.6

Results for CCn1nc(NC(=O)c2cccnc2)c2cc3ccccc3nc21 ?
FMDV antiviral: inconclusive; HCV inh: -28.3%; Shiga toxin inh: -16.3; MARV entry inh: inconclusive; LASV entry inh: 1.5%; CHX counter: -2.2

Results for CNS(=O)(=O)c1cn(CC(=O)NCc2ccc(F)cc2)cc1S(=O)(=O)NC ?
FMDV antiviral: 0.3%; HCV inh: 5.3%; Shiga toxin inh: -6.0; CHX counter: -2.2

Results for Cn1c(-c2ccccc2)c(/C=N/NC(=O)c2ccc(O)cc2)c2ccccc21 ?
FMDV antiviral: 3.1%; HCV inh: 10µM*; Shiga toxin inh: 86.8*; CHX counter: 33.6*
